Measured values as given in PubChem BioAssay (NCI).
The panel holds about 79,000 compounds, 15% with a hit somewhere; the sample as a whole holds those more often. Calls of active or inactive are those of the source. No stated cut-off is given here; in the data, active means growth inhibition above about 70%; inactive means the rest.

Tests used:
[1] = NCI Yeast Anticancer Drug Screen. Data for the mec2-1 strain (AID 157); conditions: S. cerevisiae mec2-1 strain, hits give high values
Procedure, shortened: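 Each compound was tested on mec2-1 yeast, a strain altered in DNA damage repair or cell cycle control. Growth inhibition is reported relative to vehicle.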

[2] = NCI Yeast Anticancer Drug Screen. Data for the sgs1 mgt1 strain (AID 161);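 further: 0% = growth of cultures given vehicle only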; conditions: S. cerevisiae sgs1 mgt1 strain, hits give high values
Procedure, shortened: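 Mutant yeast exposed to compound; growth scored against vehicle-only wells.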

[3] = NCI Yeast Anticancer Drug Screen. Data for the CLN2oe strain (AID 163);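 further: 0% = growth of vehicle-only control cultures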; conditions: S. cerevisiae CLN2oe strain, hits give high values
Procedure, shortened: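 First, the altered yeast strain was treated with each compound; second, its growth was measured; finally, inhibition was derived by comparison with vehicle controls.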

[4] = NCI Yeast Anticancer Drug Screen. Data for the cln2 rad14 strain (AID 165);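 further: 0% = growth equal to vehicle treated cultures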; conditions: S. cerevisiae cln2 rad14 strain, hits give high values
Procedure, shortened: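 Test compounds were added to cln2 rad14 yeast cultures; inhibition of growth was then determined by comparison with vehicle treatment.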

[5] = NCI Yeast Anticancer Drug Screen. Data for the bub3 strain (AID 167); conditions: S. cerevisiae bub3 mutant strain, hits give high values
Procedure, shortened: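 Part of a panel of yeast mutants defective in DNA damage repair or cell cycle regulation. Each strain is grown with compound, and inhibition is calculated relative to solvent-treated cultures.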

[6] = NCI Yeast Anticancer Drug Screen. Data for the wt2 strain (AID 169);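 further: 0% = growth of vehicle-treated yeast cultures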; conditions: S. cerevisiae wt2 strain growth inhibition, hits give high values
Procedure, shortened: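 The panel's yeast strains carry defined changes in DNA repair or cell cycle genes. Each strain is grown with compound, and growth loss is scored relative to vehicle.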

[7] = NCI Yeast Anticancer Drug Screen. Data for the mlh1 strain (AID 171);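 further: 0% = growth of vehicle-treated control cultures of the same strain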; conditions: S. cerevisiae mlh1 strain growth inhibition, hits give high values
Procedure, shortened: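 Inhibition values reflect reduced yeast growth in the presence of compound, referenced to vehicle controls, using a strain chosen for its alteration in DNA repair or cell cycle control.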

[8] = NCI Yeast Anticancer Drug Screen. Data for the sgs1 strain (AID 173);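 further: 0% = growth of vehicle-only control cultures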; conditions: S. cerevisiae sgs1 mutant, hits give high values
Procedure, shortened: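 Vehicle-treated cultures served as reference for growth inhibition of a yeast strain altered in DNA damage repair or cell cycle control after compound exposure.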

[9] = NCI Yeast Anticancer Drug Screen. Data for the mlh1 rad18 strain (AID 175); conditions: S. cerevisiae mlh1 rad18 strain growth inhibition, hits give high values
Procedure, shortened: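 Inhibition values reflect reduced growth of mutant yeast versus vehicle-treated controls following compound exposure; the mutations affect DNA damage repair.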

[10] = NCI Yeast Anticancer Drug Screen. Data for the rad52 strain (AID 147);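 further: 0% = growth of vehicle-treated control cultures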; conditions: S. cerevisiae rad52 mutant growth inhibition, hits give high values
Procedure, shortened: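 Inhibition of yeast growth, referenced to vehicle controls, was the measured output for a strain with defective DNA damage repair.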

[11] = NCI Yeast Anticancer Drug Screen. Data for the wt1 strain (AID 149);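 further: 0% = growth of vehicle-treated wt1 cultures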; conditions: S. cerevisiae wt1 strain (SPY 50644) growth inhibition, hits give high values
Procedure, shortened: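 The wt1 strain was treated with compounds, and growth was compared with vehicle-treated cultures to give inhibition.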

[12] = NCI Yeast Anticancer Drug Screen. Data for the rad50EPP+ strain (AID 151);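 further: 0% = growth of vehicle-treated control cultures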; conditions: S. cerevisiae rad50 mutant strain, hits give high values
Procedure, shortened: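 Genetically defined yeast (rad50EPP+, DNA damage repair alteration) is grown with compound, and inhibition of growth is expressed relative to vehicle-treated controls.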

[13] = NCI Yeast Anticancer Drug Screen. Data for the rad50 strain (AID 155);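 further: 0% = growth of vehicle-only cultures of the same strain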; conditions: S. cerevisiae rad50 strain growth inhibition, hits give high values
Procedure, shortened: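 Cells are treated with compound, grown, and their growth is then scored against vehicle-only cultures of the same repair-deficient yeast strain.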

[14] = NCI Yeast Anticancer Drug Screen. Data for the rad14 strain (AID 159);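 further: 0% = growth of vehicle-treated control cultures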; conditions: S. cerevisiae rad14 strain growth inhibition, hits give high values
Procedure, shortened: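 Readout: yeast growth inhibition, referenced to vehicle-only cultures. Strain bears a defined alteration in DNA damage repair.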

[15] = NCI Yeast Anticancer Drug Screen. Data for the rad18 strain (AID 177); conditions: S. cerevisiae rad18 mutant growth inhibition, hits give high values
Procedure, shortened: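 Steps: expose repair-mutant yeast to compound; measure growth; express as inhibition relative to vehicle control.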

[16] = at 5.0 µM (retest, dose inferred, filed as 0.5)
[17] = at 50.0 µM (retest, dose inferred, filed as 5.0)

Measured: growth inhibition

O=Cc1coc2ccccc2c1=O
inactive: [1]; at 100.0 µM 65% | [2]; [16] 9% | [3]; at 1.2 µM -1% | [3]; at 3.7 µM 25% | [3]; at 11.0 µM 27% | [3]; at 33.0 µM 2% | [3]; at 100.0 µM 40% | [4]; [16] 6% | [4]; [17] 19% | [5]; at 1.2 µM 5% | [5]; at 3.7 µM 13% | [5]; [16] 2% | [5]; at 11.0 µM 8% | [5]; at 33.0 µM 15% | [5]; at 100.0 µM 51% | [6]; at 1.2 µM -17% | [6]; at 3.7 µM -11% | [6]; at 11.0 µM 3% | [6]; at 33.0 µM 12% | [7]; at 1.2 µM 1% | [7]; at 3.7 µM 5% | [7]; at 11.0 µM 24% | [7]; at 33.0 µM 30% | [7]; at 100.0 µM 61% | [8]; at 1.2 µM 0% | [8]; at 3.7 µM 14% | [8]; at 11.0 µM 23% | [8]; at 33.0 µM 32% | [8]; at 100.0 µM 60% | [9]; [16] -1% | [9]; [17] 16% | [9]; at 50.0 µM 62.4%
active: [2]; [17] 98% | [2]; at 50.0 µM 89.7% | [4]; at 50.0 µM 75.2% | [5]; [17] 87% | [5]; at 50.0 µM 88.8% | [6]; at 100.0 µM 99%

CCOC(=O)Nc1ccc2c(c1)Cc1ccccc1-2
inactive: [10]; at 1.2 µM -11% | [10]; at 3.7 µM -10% | [10]; at 11.0 µM -7% | [10]; at 33.0 µM -5% | [10]; at 100.0 µM -5% | [11]; at 1.2 µM -2% | [11]; at 3.7 µM 5% | [11]; at 11.0 µM 11% | [11]; at 33.0 µM 7% | [11]; at 100.0 µM 10% | [12]; at 1.2 µM -6% | [12]; at 3.7 µM -13% | [12]; at 11.0 µM 15% | [12]; at 33.0 µM 21% | [12]; at 100.0 µM 21% | [13]; at 1.2 µM -15% | [13]; at 3.7 µM -14% | [13]; [16] 4% | [13]; at 11.0 µM -23% | [13]; at 33.0 µM -22% | [13]; [17] 2% | [13]; at 50.0 µM -9.4% | [13]; at 100.0 µM -9% | [14]; at 1.2 µM 0% | [14]; at 3.7 µM -8% | [14]; at 11.0 µM 1% | [14]; at 33.0 µM 1% | [14]; at 100.0 µM 3% | [2]; [16] 4% | [2]; [17] 8% | [2]; at 50.0 µM 5.6% | [3]; at 1.2 µM -9% | [3]; at 3.7 µM -12% | [3]; at 11.0 µM -13% | [3]; at 33.0 µM -12% | [3]; at 100.0 µM -7% | [4]; [16] -8% | [4]; [17] -3% | [4]; at 50.0 µM -19% | [5]; at 1.2 µM 35% | [5]; at 3.7 µM 28% | [5]; [16] 49% | [5]; at 11.0 µM 21% | [5]; at 33.0 µM 21% | [5]; at 100.0 µM 26% | [6]; at 1.2 µM 5% | [6]; at 3.7 µM 9% | [6]; at 11.0 µM 14% | [6]; at 33.0 µM 19% | [6]; at 100.0 µM 14% | [7]; at 1.2 µM -14% | [7]; at 3.7 µM -8% | [7]; at 11.0 µM -7% | [7]; at 33.0 µM -7% | [7]; at 100.0 µM -5% | [8]; at 1.2 µM -18% | [8]; at 3.7 µM -12% | [8]; at 11.0 µM -4% | [8]; at 33.0 µM 3% | [8]; at 100.0 µM 0% | [9]; [16] -11% | [9]; [17] -25% | [9]; at 50.0 µM 16.4% | [15]; at 1.2 µM -11% | [15]; at 3.7 µM -7% | [15]; at 11.0 µM -4% | [15]; at 33.0 µM -6% | [15]; at 100.0 µM -10%
active: [5]; [17] 88% | [5]; at 50.0 µM 87.2%

O=C1CSC(=S)N1Cc1ccc(Cl)cc1Cl
active: [10]; at 11.0 µM 98% | [10]; at 33.0 µM 99% | [10]; at 100.0 µM 98% | [11]; at 11.0 µM 99% | [11]; at 33.0 µM 99% | [11]; at 100.0 µM 97% | [12]; at 3.7 µM 72% | [12]; at 11.0 µM 97% | [12]; at 33.0 µM 99% | [12]; at 100.0 µM 98% | [1]; at 11.0 µM 93% | [1]; at 33.0 µM 99% | [1]; [17] 99% | [1]; at 50.0 µM 99.3% | [1]; at 100.0 µM 99% | [14]; at 11.0 µM 99% | [14]; at 33.0 µM 100% | [14]; at 100.0 µM 99% | [2]; [17] 99% | [2]; at 50.0 µM 99.4% | [3]; at 11.0 µM 96% | [3]; at 33.0 µM 99% | [3]; at 100.0 µM 98% | [4]; [17] 99% | [4]; at 50.0 µM 98.8% | [5]; at 11.0 µM 99% | [5]; at 33.0 µM 99% | [5]; [17] 98% | [5]; at 50.0 µM 99.3% | [5]; at 100.0 µM 99% | [6]; at 11.0 µM 100% | [6]; at 33.0 µM 100% | [6]; at 100.0 µM 99% | [7]; at 11.0 µM 99% | [7]; at 33.0 µM 99% | [7]; at 100.0 µM 99% | [8]; at 11.0 µM 99% | [8]; at 33.0 µM 99% | [8]; at 100.0 µM 99% | [9]; [17] 98% | [9]; at 50.0 µM 97% | [15]; at 11.0 µM 99% | [15]; at 33.0 µM 99% | [15]; at 100.0 µM 98%
inactive: [10]; at 1.2 µM -4% | [10]; at 3.7 µM 8% | [11]; at 1.2 µM 1% | [11]; at 3.7 µM 24% | [12]; at 1.2 µM 12% | [1]; at 1.2 µM 1% | [1]; at 3.7 µM -1% | [1]; [16] 10% | [14]; at 1.2 µM 3% | [14]; at 3.7 µM 20% | [2]; [16] 41% | [3]; at 1.2 µM -10% | [3]; at 3.7 µM -11% | [4]; [16] 0% | [5]; at 1.2 µM -9% | [5]; at 3.7 µM 15% | [5]; [16] 14% | [6]; at 1.2 µM 12% | [6]; at 3.7 µM 55% | [7]; at 1.2 µM -13% | [7]; at 3.7 µM 8% | [8]; at 1.2 µM 2% | [8]; at 3.7 µM 33% | [9]; [16] 66% | [15]; at 1.2 µM -6% | [15]; at 3.7 µM 27%
